In PubChem BioAssay (NCI):
The panel holds about 79,000 compounds, 15% with a hit somewhere; the sample as a whole holds those more often. Active and inactive are the calls of the source. No stated cut-off is given here; in the data, active means growth inhibition above about 70%; inactive means the rest.

Legend:
[1] = NCI Yeast Anticancer Drug Screen. Data for the rad52 strain (AID 147);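 further: 0% = growth of vehicle-treated control cultures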; details: S. cerevisiae rad52 mutant growth inhibition, stronger effect = higher value
In short: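 The repair-mutant yeast strain was incubated with compounds, then growth was read and inhibition derived relative to vehicle.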

[2] = NCI Yeast Anticancer Drug Screen. Data for the wt1 strain (AID 149);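 further: 0% = growth of vehicle-treated wt1 cultures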; details: S. cerevisiae wt1 strain (SPY 50644) growth inhibition, stronger effect = higher value
In short: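 Each compound is tested on wt1 yeast and the loss of growth versus vehicle gives the inhibition value.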

[3] = NCI Yeast Anticancer Drug Screen. Data for the rad50EPP+ strain (AID 151);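 further: 0% = growth of vehicle-treated control cultures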; details: S. cerevisiae rad50 mutant strain, stronger effect = higher value
In short: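 Vehicle-normalised growth inhibition; rad50EPP+ yeast strain, altered in DNA damage repair, compound-treated.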

[4] = NCI Yeast Anticancer Drug Screen. Data for the mgt1 strain (AID 153); details: S. cerevisiae mgt1 mutant growth inhibition, stronger effect = higher value
In short: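 Vehicle-normalized growth inhibition is determined in mgt1 yeast, a strain selected for a defined alteration in DNA repair or cell cycle control.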

[5] = NCI Yeast Anticancer Drug Screen. Data for the rad50 strain (AID 155);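 further: 0% = growth of vehicle-only cultures of the same strain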; details: S. cerevisiae rad50 strain growth inhibition, stronger effect = higher value
In short: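 Vehicle-treated cultures provide the reference for the growth inhibition reported for compound-exposed, repair-deficient yeast.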

[6] = NCI Yeast Anticancer Drug Screen. Data for the mec2-1 strain (AID 157); details: S. cerevisiae mec2-1 strain, stronger effect = higher value
In short: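 Mutant yeast (mec2-1) grown with compound; growth inhibition relative to vehicle control reported.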

[7] = NCI Yeast Anticancer Drug Screen. Data for the rad14 strain (AID 159);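 further: 0% = growth of vehicle-treated control cultures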; details: S. cerevisiae rad14 strain growth inhibition, stronger effect = higher value
In short: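 Inhibition of growth is reported for a repair-deficient yeast mutant following compound treatment, calculated relative to cultures that received vehicle.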

[8] = NCI Yeast Anticancer Drug Screen. Data for the sgs1 mgt1 strain (AID 161);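 further: 0% = growth of cultures given vehicle only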; details: S. cerevisiae sgs1 mgt1 strain, stronger effect = higher value
In short: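 This yeast growth screen uses a strain with defined DNA-repair lesions; compound-treated growth is compared with vehicle-treated growth.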

[9] = NCI Yeast Anticancer Drug Screen. Data for the CLN2oe strain (AID 163);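 further: 0% = growth of vehicle-only control cultures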; details: S. cerevisiae CLN2oe strain, stronger effect = higher value
In short: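 Compounds are applied to yeast harbouring a defined cell-cycle control change; reduced growth compared with vehicle-treated controls gives the value.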

[10] = NCI Yeast Anticancer Drug Screen. Data for the cln2 rad14 strain (AID 165);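 further: 0% = growth equal to vehicle treated cultures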; details: S. cerevisiae cln2 rad14 strain, stronger effect = higher value
In short: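 Readout is yeast growth inhibition versus vehicle-treated controls, using a strain with cln2 and rad14 alterations exposed to compound.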

[11] = NCI Yeast Anticancer Drug Screen. Data for the bub3 strain (AID 167); details: S. cerevisiae bub3 mutant strain, stronger effect = higher value
In short: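 Mutant yeast screening strain plus compound; vehicle-treated cultures serve as the 0% inhibition reference.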

[12] = NCI Yeast Anticancer Drug Screen. Data for the wt2 strain (AID 169); details: S. cerevisiae wt2 strain growth inhibition, stronger effect = higher value
In short: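 Against vehicle-treated controls, the growth of yeast exposed to each compound was compared, and the inhibition was recorded.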

[13] = NCI Yeast Anticancer Drug Screen. Data for the mlh1 strain (AID 171);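 further: 0% = growth of vehicle-treated control cultures of the same strain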; details: S. cerevisiae mlh1 strain growth inhibition, stronger effect = higher value
In short: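 Measured: yeast growth. Reference: vehicle-treated controls. Organism: strain with a defined alteration affecting DNA damage repair or cell cycle control, treated with compound.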

[14] = NCI Yeast Anticancer Drug Screen. Data for the sgs1 strain (AID 173);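 further: 0% = growth of vehicle-only control cultures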; details: S. cerevisiae sgs1 mutant, stronger effect = higher value
In short: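 Each compound was added to cultures of the altered yeast strain. Growth was recorded, and inhibition was derived by comparison with vehicle controls.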

[15] = NCI Yeast Anticancer Drug Screen. Data for the mlh1 rad18 strain (AID 175); details: S. cerevisiae mlh1 rad18 strain growth inhibition, stronger effect = higher value
In short: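 Genetically defined yeast (DNA repair-deficient) exposed to compounds; growth inhibition determined relative to vehicle.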

[16] = NCI Yeast Anticancer Drug Screen. Data for the rad18 strain (AID 177); details: S. cerevisiae rad18 mutant growth inhibition, stronger effect = higher value
In short: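 Vehicle-treated cultures served as the baseline for scoring compound-induced growth inhibition in DNA-repair-mutant yeast.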

[17] = at 5.0 µM (retest, dose inferred, filed as 0.5)
[18] = at 50.0 µM (retest, dose inferred, filed as 5.0)

Measured: growth inhibition

O=CC1(F)CC1(c1ccccc1)c1ccccc1 (stereo unspecified)
inactive: [1]; at 1.2 µM -2% | [1]; at 3.7 µM -4% | [1]; at 11.0 µM -2% | [1]; at 33.0 µM 1% | [2]; at 1.2 µM -1% | [2]; at 3.7 µM -1% | [2]; at 11.0 µM -4% | [2]; at 33.0 µM -1% | [3]; at 1.2 µM -1% | [3]; at 3.7 µM 0% | [3]; at 11.0 µM 5% | [3]; at 33.0 µM 10% | [3]; at 100.0 µM 17% | [4]; at 1.2 µM -2% | [4]; at 3.7 µM -7% | [4]; at 11.0 µM -2% | [4]; at 33.0 µM 0% | [5]; at 1.2 µM 0% | [5]; at 3.7 µM -46% | [5]; [17] -3% | [5]; at 11.0 µM 18% | [5]; at 33.0 µM 5% | [5]; [18] 17% | [5]; at 50.0 µM 27.8% | [6]; at 1.2 µM -3% | [6]; at 3.7 µM -3% | [6]; [17] 6% | [6]; at 11.0 µM -2% | [6]; at 33.0 µM 4% | [6]; [18] 21% | [6]; at 50.0 µM 21% | [7]; at 1.2 µM 0% | [7]; at 3.7 µM 1% | [7]; at 11.0 µM 2% | [7]; at 33.0 µM 7% | [8]; [17] -2% | [8]; [18] 53% | [8]; at 50.0 µM 55.6% | [9]; at 1.2 µM -2% | [9]; at 3.7 µM 1% | [9]; at 11.0 µM 2% | [9]; at 33.0 µM 1% | [9]; at 100.0 µM 25% | [10]; [17] -1% | [10]; [18] 2% | [10]; at 50.0 µM 23.8% | [11]; at 1.2 µM -2% | [11]; at 3.7 µM -4% | [11]; [17] -3% | [11]; at 11.0 µM -6% | [11]; at 33.0 µM -4% | [11]; [18] 11% | [11]; at 50.0 µM 5.65% | [12]; at 1.2 µM -1% | [12]; at 3.7 µM 6% | [12]; at 11.0 µM -2% | [12]; at 33.0 µM 2% | [13]; at 1.2 µM -2% | [13]; at 3.7 µM -3% | [13]; at 11.0 µM -3% | [13]; at 33.0 µM 2% | [14]; at 1.2 µM -2% | [14]; at 3.7 µM -1% | [14]; at 11.0 µM 3% | [14]; at 33.0 µM 22% | [15]; [17] -1% | [15]; [18] 14% | [15]; at 50.0 µM 14.2% | [16]; at 1.2 µM -6% | [16]; at 3.7 µM 2% | [16]; at 11.0 µM 3% | [16]; at 33.0 µM 13%
active: [1]; at 100.0 µM 81% | [2]; at 100.0 µM 73% | [4]; at 100.0 µM 87% | [5]; at 100.0 µM 94% | [6]; at 100.0 µM 87% | [7]; at 100.0 µM 80% | [11]; at 100.0 µM 89% | [12]; at 100.0 µM 98% | [13]; at 100.0 µM 94% | [14]; at 100.0 µM 98% | [16]; at 100.0 µM 94%

CCCCCCCCSC1=C(Cl)C(=O)C(OC)=C(OC)C1=O
active: [1]; at 100.0 µM 87% | [2]; at 100.0 µM 88% | [3]; at 100.0 µM 73% | [4]; at 100.0 µM 85% | [5]; at 100.0 µM 83% | [6]; at 100.0 µM 80% | [9]; at 100.0 µM 80% | [12]; at 100.0 µM 87% | [13]; at 100.0 µM 78% | [14]; at 100.0 µM 80% | [15]; [18] 84% | [15]; at 50.0 µM 79.3% | [16]; at 100.0 µM 85%
inactive: [1]; at 1.2 µM -25% | [1]; at 3.7 µM -19% | [1]; at 11.0 µM 15% | [1]; at 33.0 µM 53% | [2]; at 1.2 µM -55% | [2]; at 3.7 µM -23% | [2]; at 11.0 µM -17% | [2]; at 33.0 µM 0% | [3]; at 1.2 µM -29% | [3]; at 3.7 µM -44% | [3]; at 11.0 µM -1% | [3]; at 33.0 µM 18% | [4]; at 1.2 µM -30% | [4]; at 3.7 µM -41% | [4]; at 11.0 µM -24% | [4]; at 33.0 µM 17% | [5]; at 1.2 µM -25% | [5]; at 3.7 µM -16% | [5]; [17] 25% | [5]; at 11.0 µM -17% | [5]; at 33.0 µM 19% | [5]; [18] 68% | [5]; at 50.0 µM 22.6% | [6]; at 1.2 µM -37% | [6]; at 3.7 µM -30% | [6]; [17] 24% | [6]; at 11.0 µM -4% | [6]; at 33.0 µM 13% | [6]; [18] 68% | [6]; at 50.0 µM 54.1% | [7]; at 1.2 µM -32% | [7]; at 3.7 µM -11% | [7]; at 11.0 µM -14% | [7]; at 33.0 µM 2% | [7]; at 100.0 µM 66% | [8]; [17] 22% | [8]; [18] 10% | [8]; at 50.0 µM 69.1% | [9]; at 1.2 µM -16% | [9]; at 3.7 µM -6% | [9]; at 11.0 µM 21% | [9]; at 33.0 µM 33% | [10]; [17] 13% | [10]; [18] -24% | [10]; at 50.0 µM 35.1% | [11]; at 1.2 µM -40% | [11]; at 3.7 µM -30% | [11]; [17] 20% | [11]; at 11.0 µM -43% | [11]; at 33.0 µM -15% | [11]; [18] 6% | [11]; at 50.0 µM 59% | [11]; at 100.0 µM 57% | [12]; at 1.2 µM -31% | [12]; at 3.7 µM -19% | [12]; at 11.0 µM -46% | [12]; at 33.0 µM -11% | [13]; at 1.2 µM -38% | [13]; at 3.7 µM -31% | [13]; at 11.0 µM 6% | [13]; at 33.0 µM 27% | [14]; at 1.2 µM -42% | [14]; at 3.7 µM -27% | [14]; at 11.0 µM 8% | [14]; at 33.0 µM 3% | [15]; [17] 36% | [16]; at 1.2 µM -15% | [16]; at 3.7 µM -26% | [16]; at 11.0 µM 1% | [16]; at 33.0 µM 58%
